The results in this text go back to PubChem BioAssay (NCATS).

Several values for one entry are separate records, joined by “and”; a condition that tells them apart may be missing. Equal values may be shown once. Inconclusive results are not listed. Unmarked numbers belong to inactive results. Activity calls are given as the source filed them. The call rests on the fitted dose curve; in most records, active means well fitted activation curve with a large enough effect; inconclusive means small, poorly fitted or top-dose-only effect; inactive means no such curve, though single readings can be large or run the other way.
Potency means the concentration at half of the fitted maximal effect.

Chain of Cellular tumor antigen p53 (Homo sapiens) (P04637 whole entry, looked up): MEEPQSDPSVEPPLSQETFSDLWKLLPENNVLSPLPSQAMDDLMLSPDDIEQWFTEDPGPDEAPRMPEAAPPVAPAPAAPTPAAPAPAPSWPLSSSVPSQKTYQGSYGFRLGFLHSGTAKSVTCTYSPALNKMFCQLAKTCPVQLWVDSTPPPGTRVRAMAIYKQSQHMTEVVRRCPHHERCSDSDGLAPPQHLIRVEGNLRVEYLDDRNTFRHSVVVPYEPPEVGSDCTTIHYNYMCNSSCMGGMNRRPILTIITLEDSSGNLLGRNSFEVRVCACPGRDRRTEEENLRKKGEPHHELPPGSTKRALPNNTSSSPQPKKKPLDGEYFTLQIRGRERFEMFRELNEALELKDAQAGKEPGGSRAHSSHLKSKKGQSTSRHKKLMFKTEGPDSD

The target of this test is Cellular tumor antigen p53 (Homo sapiens) (UniProt P04637). Put plainly: Primary qHTS for small molecule compounds that upregulate eGFP-tagged delta133p53alpha (in N-terminal) cells. (AID 2060322). Further: nearly all actives have a fitted effect of over 75% in size.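 On activation: series mostly up to about 56 µM; 0% = DMSO vehicle and 100% = reference activator.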 Conditions: NCI-H358 eGFP-delta133p53alpha fluorescence, 24 h; activation: active compounds read high. In a few lines:
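NCI-H358 cells pre-induced 24 h with 10 ng/ml doxycycline to express N-terminal eGFP-delta133p53alpha, then dosed 24 h at 37C without doxycycline; fixed, Hoechst-stained, GFP intensity by laser scanning cytometry, normalized to DMSO (0%) and 57.5 uM 5-azacytidine (100%).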
In general terms: qHTS replaces the single test concentration by a dilution series.
Consider `CC(C)=CCC[C@@](C)(O)[C@H]1CC=C(C)CC1`, for which the activation is 18.6%.

Turning to `C=C1C(=O)O[C@H]2[C@@H]1CCC(C)=CCC[C@@]1(C)O[C@@H]21`, the Potency is 19.3 µM (active).

Consider `N[C@@H](CSCCCO)C(=O)O`, for which the activation is -10%.

On to `O=C1C(=O)c2ccccc2C(O)=C1C1CCC(c2ccc(Cl)cc2)CC1` (stereo not given), for which the activation is -33.3%.

Take `Nc1nc2ncc(CNc3ccc(C(=O)N[C@@H](CCC(=O)O)C(=O)O)cc3)nc2c(=O)[nH]1`: the activation is -10%.

In the case of `Cc1cc2c(OCC(CNC(C)(C)C)OC(=O)c3ccccc3)cccc2[nH]1` (stereo not given), the activation was 9.6%.

Consider `CC1(C)S[C@@H]2[C@H](N=CN3CCCCCC3)C(=O)N2[C@H]1C(=O)O`, for which the activation was -11.9%.

On to `O=C(O)c1ccnc2cc(C(OCCCN3CCCCC3)c3ccccc3Cl)[nH]c12` (stereo not given), for which the activation was 1.12%.

Consider `OCC(O)C(O)C(O)CO` (stereo not given), for which the activation was 28.5%.

Consider `CC[C@H](CC[C@@H](C)[C@H]1CC[C@H]2[C@@H]3CC=C4C[C@@H](O)CC[C@]4(C)[C@@H]3CC[C@]12C)C(C)C`, for which the activation is -21.3%.

For `O=C1c2ccccc2C(=O)C1c1ccccc1`, the activation was -12.6%.

Take `OC(CCCN1CCCCC1)(c1ccccc1)c1ccccc1`: the activation is -16.4%.

As for `O=C(O)C(Cc1cc(I)c(O)c(I)c1)c1ccccc1` (stereo not given), the activation was -19.8%.

For `CC1(C)[C@H](O[C@H]2O[C@H](C(=O)O)[C@@H](O)[C@H](O)[C@H]2O[C@@H]2O[C@H](C(=O)O)[C@@H](O)[C@H](O)[C@H]2O)CC[C@@]2(C)[C@H]1CC[C@]1(C)[C@H]2C(=O)C=C2[C@H]3C[C@@](C)(C(=O)O)CC[C@]3(C)CC[C@]21C`, the activation is -5.71%.

For the molecule `Cc1cccc(Nc2ccncc2S(=O)(=O)NC(=O)NC(C)C)c1`, the activation is 14.1% and -1.67%.

With `Cc1cccc(C)c1NC(=O)CN1CCCCCC1`, the activation was 6.69%.

With `CCCc1ncc(C[n+]2ccccc2C)c(N)n1`, the activation is 13.4%.

Turning to `Nc1ccc(S(=O)(=O)Nc2ccc(Cl)nn2)cc1`, the activation was 2.51%.

Take `O=Cc1ccc(O)c(O)c1O`: the activation is -4.18%.

In the case of `CC1CC(OC(=O)c2ccccc2O)CC(C)(C)C1` (stereo not given), the activation was -0.565%.

Turning to `CC(C)=CCC/C(C)=C/CC/C(C)=C/C(=O)OCC(=O)[C@@]1(O)CC[C@H]2[C@@H]3CCC4=CC(=O)C=C[C@]4(C)[C@H]3[C@@H](O)C[C@@]21C`, the activation was -21.8%.

As for `c1ccc(CCNc2nc(-c3ccccc3)cs2)cc1`, the activation is 20.1%.

Take `COC(=O)[C@@H]1[C@H]2C[C@@H]3c4[nH]c5ccccc5c4CCN3C[C@@H]2CC[C@@H]1O`: the activation was 21.4%.

As to `O=C(O)Cc1sc(-c2ccccc2)nc1-c1ccc(Cl)cc1`, the activation is -17.6%.

Regarding `CN1CCN(c2cc3c(cc2F)c(=O)c(C(=O)O)cn3-c2ccc(F)cc2)CC1`, the activation was 20.1%.

For `COc1ccc(NS(=O)(=O)c2ccc(N)cc2)nn1`, the activation was 6.69%.

As to `CCCN(CCC)S(=O)(=O)c1ccc(C(=O)O)cc1`, the activation was 8.47%.

In the case of `C[C@H]1C[C@H](O)c2ccsc2S1(=O)=O`, the activation was -26.6%.

As to `Cc1oc(=O)oc1COC(=O)[C@@H]1N2C(=O)[C@@H](NC(=O)[C@H](N)c3ccccc3)[C@H]2SC1(C)C`, the activation was -5.08%.

For the molecule `CCN(CC)CCOc1ccc(C(O)(Cc2ccc(Cl)cc2)c2ccc(C)cc2)cc1` (stereo not given), the activation was -6.69%.

`COc1cc(C)c(C=CC(C)=CC=CC(C)=CC(=O)O)c(C)c1C`: the activation is 21.4%.

For the molecule `CCCCC(=O)OCC(=O)[C@H]1[C@H](C)C[C@H]2[C@@H]3C[C@H](F)C4=CC(=O)C=C[C@]4(C)[C@@]3(F)[C@@H](O)C[C@@]21C`, the activation is -6.21%.

With `O=C1OC(c2ccc(O)cc2)(c2ccc(O)cc2)c2ccccc21`, the activation was 10.7%.

With `N/C(=N\N=C\c1ccc(Cl)cc1)N/N=C/c1ccc(Cl)cc1`, the activation was 0%.

Regarding `O=C(O)CCC(=O)OC[C@@H](NC(=O)C(Cl)Cl)[C@H](O)c1ccc([N+](=O)[O-])cc1`, the activation is 15.1%.

As for `CC(=O)N(CC(O)CN(C(C)=O)c1c(I)c(C(=O)NCC(O)CO)c(I)c(C(=O)NCC(O)CO)c1I)c1c(I)c(C(=O)NCC(O)CO)c(I)c(C(=O)NCC(O)CO)c1I` (stereo not given), the activation is -16.7%.

Turning to `CC(C)=CCC/C(C)=C/CC/C(C)=C/CCC(=O)OC/C=C(\C)CCC=C(C)C`, the activation is 0.565%.

As for `Cc1cc(Nc2cc(N3CCN(C)CC3)nc(C=Cc3ccccc3)n2)n[nH]1`, the activation is 51.8%.

For the molecule `Oc1ccc(CCNCCCCCCNCCc2ccccc2)cc1O`, the activation is 0%.

As to `O=c1[nH]cnc2nc[nH]c12`, the activation is -9.6%.
